Only a selection was taken, and hits are over-represented in it overall.
Tgondii IFNg – T. gondii growth inhibition with IFN-gamma, primary screen, cell-based | Toxoplasma gondii growth in IFN-gamma-treated host cells; hits give low values | activity change, negative = inhibition, % (no concentration beside the values) | hit rate 3.8% among 69,000; in the data active means activity change below about -70%, passing the limit was not always enough;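 further: host cells are HeLa cells infected with Toxoplasma gondii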
The depositor's hits bear a star; i = inactive; ! = repeats disagree.

SMILES	Tgondii IFNg
Cc1cc2oc(=O)cc(C)c2cc1NC(=O)c1cnc(CN2CCCC2)s1	9
CC1(C)CC(=O)c2c(nc3ccccc3c2N)C1	23
Cc1ccc(SCc2ccccc2C(=O)Nc2cc(Cl)ccc2O)cc1	-75*
O=C(O)c1ccc2c(c1)nc(Nc1cccc(Cl)c1)c1ccncc12	-73*
CC(C)N1CCN(CC2CC2)CC1c1nnc2ccc(C(=O)NCCN(C)C)cn12 (centres undefined)	3
O=Cc1ccc(OC(=O)c2cccnc2)cc1	20
COc1ccc(S(=O)(=O)N2C[C@@H](C(=O)NC(C)C)[C@H](C(=O)c3ccc(F)cc3)C2)cc1	5
CCC(CC)C(=O)N1CCC(C)(C(=O)NCc2ccc(F)cc2F)CC1	-7
COc1ccc(Cl)cc1NC(=O)Nc1ccccc1	-83*
COc1ccccc1OCC(=O)NCCc1sc(-c2ccc(F)cc2)nc1C	6
COc1ccc(S(=O)(=O)Nc2ccc3c(c2)C(=O)N([C@H](C)CO)C[C@H](C)[C@H](CN(C)Cc2ccc(C(F)(F)F)cc2)OCCCC[C@H](C)O3)cc1	-111*
CCOc1ccc(C2c3[nH]c4ccccc4c3CCN2C(=O)c2cc(OC)c(OC)c(OC)c2)cc1 (centres undefined)	247
CCCN1CCCn2c(nc(CNC(=O)c3cccn3C)cc2=O)C1	3
O=C(/C=C/c1ccccc1)c1ccccc1	28
Cc1ccc(NC(=O)Cn2c(=O)cc(C(=O)N3CCc4ccccc4C3)c3ccccc32)cc1F	-48
O=C(COc1cccc2nsnc12)NCCn1c(=O)oc2ccccc21	-6
CC(CC(=O)N1CCN(S(=O)(=O)N2CCOCC2)CC1)n1cnc2ccccc21 (centres undefined)	2
CN1CCNC(=O)C12CCN(C(=O)C1CCc3ccccc3C1)CC2 (centres undefined)	-38
CCOCC(=O)N1C[C@H]2CCC[C@]2(COCc2csc(C)n2)C1	-66
COC(=O)c1cc(C)nc2c1c(=O)n(Cc1nc(-c3ccc(C)cc3)oc1C)c(=O)n2-c1ccccc1	7
Oc1cc(-c2csc3ccccc23)cc2c1OCCN(CCn1cncn1)C2	-32
COCCCN1CC2(CCCCN2C(=O)Cc2ccccc2)CC1=O (centres undefined)	1
c1cc(CN2CCCN(c3ccc4c(c3)OCCO4)CC2)nc(N2CCCC2)n1	14
O=c1oc2ccc3ccccc3c2cc1-c1nc(-c2ccccc2)n[nH]1	23
COc1cc(OC)cc(C(=O)NCCc2csc(-c3ccc(F)cc3)n2)c1	27
SMILES	Tgondii IFNg
COc1ccc(C)cc1NC(=O)N1CCc2nc(-c3ccc(C)cc3)sc2C1	-13
NC(N)=NN=Cc1c(Cl)cccc1Cl	-54
CCCCCC(=O)O[C@]1(C(C)=O)CC[C@H]2[C@@H]3CCC4=CC(=O)CC[C@]4(C)[C@H]3CC[C@@]21C	-57
Cc1ccccc1-c1ccc(C2[C@@H]3CN(S(=O)(=O)Cc4ccccc4)C[C@H]2N3)cc1 (some centres undefined)	-77*
COc1ccc(C2(C)NC(=O)N(CC(=O)N3CCc4cc(Cl)ccc43)C2=O)cc1 (centres undefined)	8
C[C@@H]1CN([C@H](C)CO)S(=O)(=O)c2ccc(C#Cc3ccccc3F)cc2O[C@@H]1CN(C)C(=O)Cc1cccnc1	-99*
COc1cccc2c1C(=O)c1c(O)c3c(c(O)c1C2=O)C[C@@](O)(C(=O)CO)C[C@@H]3OC1C[C@H](N)[C@H](O)[C@H](C)O1 (some centres undefined)	-90*
COc1ccc(F)c(-c2cncc(C(=O)N3CCCCC3)n2)c1	-9
CC(=O)Nc1ccc(NS(=O)(=O)c2ccc(S(=O)(=O)c3ccccc3)s2)cc1	-20
CCOc1ccc(-c2nc3c(s2)CN(C(=O)Nc2ccc(C)c(C)c2)CC3)cc1	-106*
Cn1c(=O)c2c(nc(N3CCN=C3SCC(N)=O)n2Cc2ccccc2)n(C)c1=O	-11
CO[C@H]1CN(C)C(=O)c2cc(NC(=O)c3nc4ccccc4s3)ccc2OC[C@H](C)NC[C@@H]1C	-17
O=C(Cn1ncc2c(N3CCCCCC3)ncnc21)NCc1ccc2c(c1)OCO2	-97*
Cc1nn(CCNC(=O)C[C@@H]2C[C@@H]3C=C[C@H]2C3)c(C)c1Cl	1
COc1ccc(C2(CNCc3cc(-c4ccc(Cl)cc4)c[nH]c3=O)CCOCC2)cc1	311
CC1CCN(S(=O)(=O)c2ccc3c(c2)CCC(=O)N3CC(=O)Nc2ccc(F)cc2)CC1	-24
CCOc1ccc(NC(=O)Cn2c(C)cc(C)nc2=O)cc1	19
O=C(Nc1nc(C23CC4CC(CC(C4)C2)C3)cs1)c1ccccc1	-107*
Cc1nc(C)c(C(=O)N2C[C@@H](c3ccccc3)[C@H](c3cc(C(F)F)n[nH]3)C2)o1	-80*
Cc1cc(Nc2ccc(F)c(Cl)c2)nc(NC(=O)C(C)(C)C)n1	-5
CC(C)Cc1nc(CN(C)Cc2ncc[nH]2)no1	9
CN(C)C(=O)N1CCN(c2ccc3ccc(C(=O)NCc4cccs4)cn23)CC1	77
Cc1ccc2[nH]cc(CCN3CC(C(=O)NCCc4ccc(F)cc4)CC3=O)c2c1 (centres undefined)	179
Cc1cccc(Nc2ncnc3ccccc23)c1	-51
CCN1c2ccccc2[C@@H]2CN(C(=O)C3CC3)CC[C@H]21	72
SMILES	Tgondii IFNg
COc1ccc(C2c3[nH]c4ccccc4c3CCN2C(=O)c2cccnc2)cc1 (centres undefined)	256
CC(C)(C)C1CCc2[nH]nc(C(=O)Nc3cccc(Cn4cncn4)c3)c2C1 (centres undefined)	0
COc1ccc(NC(=O)N2C[C@@H](O)COC[C@H]3O[C@H](CC(=O)N4CCCCC4)CC[C@@H]32)cc1	0
O=C(NCc1cccnc1)c1ccccc1NS(=O)(=O)c1cccs1	28
CC1CCN(C(=O)c2cc3cccnc3n(Cc3ccc(F)cc3)c2=O)CC1	15
CCC(=O)NCc1ccccc1-c1ccc2c(c1)OCCO2	11
C(=C\c1cccc(N2CCNCC2)n1)/c1ccccc1	-78*
COc1ccc(S(=O)(=O)N(C)C[C@@H]2OCCCC[C@@H](C)Oc3ccc(NC(=O)Cc4ccccc4)cc3C(=O)N([C@@H](C)CO)C[C@@H]2C)cc1	-32
COc1cccc(CN(C)C(C)c2ccncc2)c1O (centres undefined)	8
Cc1ccc(Nc2nc(N)nc(CN3CCc4ccccc4C3)n2)cc1	-99*
O=C(Nc1nc(-c2ccc(OC(F)(F)F)cc2)no1)NN1CCCCC1	-42
C=CC(=O)Nc1cccc(Sc2nc(Nc3ccc(N4CCN(C)CC4)cc3)ncc2Cl)c1	-82*
CCC(=O)N1CCC2(CC1)Nc1ccc(Cl)cc1-n1cccc12	51
Cc1nc2[nH]nc(C)n2c(=O)c1CC(=O)Nc1ncc(Cc2ccccc2F)s1	12
Cc1ccc(NC(=O)CN2CCN(Cc3ccccc3)CC2)cc1Cl	-24
Cc1cccc(-c2cn(C3CCCc4ccccc43)nn2)n1 (centres undefined)	-49
O=C1CC(c2ccsc2)c2cc3cn[nH]c3cc2N1 (centres undefined)	1
CCOC(=O)C1CCCN(C(=O)c2nc(-c3ccc(C)cc3)n3c2CCCCC3)C1 (centres undefined)	223
CCOC(=O)c1cc(C#N)c(Sc2nnc(SC)s2)nc1C(F)(F)F	-32
COc1cc(NC(=O)c2cncc(Br)c2)c(OC)cc1Cl	4
CCCn1nnnc1SCC(=O)NCc1ccc(OC)cc1	4
COc1ccc(-c2c(C)nn3c(C4CCN(Cc5ccccc5)C4)ccnc23)cc1OC (centres undefined)	-10
COc1ccc(-c2nc(Nc3ccccc3OC)c3ccccc3n2)cc1	-72
COC(=O)c1c(NCCc2ccc(Cl)cc2)c2cc(F)ccc2[nH]c1=O	-94*
